Results on 10 compounds are retold here after PubChem BioAssay (NCI).

About 79,000 compounds went through this panel and 15% of them were active in at least one assay; those are over-represented in the sample as a whole. Values without a mark were called inactive. Calls of active or inactive are those of the source. Cut-off read from the data, not from the text of the source: active = growth inhibition above about 70%; inactive = the rest.

The nature of test [1]: NCI Yeast Anticancer Drug Screen. Data for the rad50 strain (AID 155).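 Note: 0% = growth of vehicle-only cultures of the same strain.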 Particulars: S. cerevisiae rad50 strain growth inhibition, active compounds read high. Put shortly:
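Inhibition values express reduced yeast growth in compound-treated cultures relative to vehicle-treated controls.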

Test [2] is described as follows: NCI Yeast Anticancer Drug Screen. Data for the mec2-1 strain (AID 157). Conditions: S. cerevisiae mec2-1 strain, active compounds read high. Put shortly: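 Growth inhibition is read against vehicle-treated controls after compound exposure of the mec2-1 yeast strain, which is defective in DNA damage repair or cell cycle control.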
A short description of test [3]: NCI Yeast Anticancer Drug Screen. Data for the sgs1 mgt1 strain (AID 161).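 Note: 0% = growth of cultures given vehicle only.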 Particulars: S. cerevisiae sgs1 mgt1 strain, active compounds read high. Put shortly: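 Percent growth inhibition was derived by comparing compound-exposed mutant yeast with vehicle-exposed cultures. The strain carries alterations in DNA damage repair.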
Test [4] in a line: NCI Yeast Anticancer Drug Screen. Data for the cln2 rad14 strain (AID 165).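 Note: 0% = growth equal to vehicle treated cultures.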 Conditions: S. cerevisiae cln2 rad14 strain, active compounds read high. Put shortly:
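Growth inhibition, relative to vehicle-treated controls, is the read-out. The test organism is a yeast strain with defined genetic alterations, cln2 rad14.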

Test [5] in a line: NCI Yeast Anticancer Drug Screen. Data for the bub3 strain (AID 167). Particulars: S. cerevisiae bub3 mutant strain, active compounds read high. Put shortly:
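Steps: expose the mutant yeast strain to compound; grow alongside vehicle-treated cultures; measure growth; express inhibition against the vehicle cultures.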

Test [6] in a line: NCI Yeast Anticancer Drug Screen. Data for the mlh1 rad18 strain (AID 175). Conditions: S. cerevisiae mlh1 rad18 strain growth inhibition, active compounds read high. Put shortly:
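Cells of a genetically altered yeast strain, deficient in DNA damage repair, were treated with compound. Their growth was then compared with that of vehicle-treated cultures to give inhibition.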

Where [7] appears, read: at 5.0 µM (retest, dose inferred, filed as 0.5).
Where [8] appears, read: at 50.0 µM (retest, dose inferred, filed as 5.0).

As for `O=C(Nc1ccc(O)cc1O)c1ccccc1`, the growth inhibition in test [1] (setting [7]) was 2%; in test [1] (setting [8]) it was 53%; in test [1] (at 50.0 µM), 85% (active); in test [2] (setting [7]) it was -15%; in test [2] (setting [8]), 61%; in test [2] (at 50.0 µM), 76.7% (active). Moreover, the growth inhibition in test [3] (setting [7]) is 6%; in test [3] (setting [8]), 82% (active); in test [3] (at 50.0 µM), 90.4% (active); in test [4] (setting [7]), 7%; in test [4] (setting [8]) it was 50%; in test [4] (at 50.0 µM), 72.3% (active). For the same compound, the growth inhibition in test [5] (setting [7]) is 11%; in test [5] (setting [8]), 46%; in test [5] (at 50.0 µM), 89.2% (active); in test [6] (setting [7]), 3%; in test [6] (setting [8]) it was 76% (active); in test [6] (at 50.0 µM) it was 85.1% (active).
With `FC(F)(F)c1nc(SCc2ccc(Cl)cc2)n[nH]1`, the growth inhibition in test [1] (setting [7]) is 3%; in test [1] (setting [8]) it was 20%; in test [1] (at 50.0 µM), 2.45%; in test [2] (setting [7]) it was 0%; in test [2] (setting [8]), 1%; in test [2] (at 50.0 µM) it was -13.8%. For the same compound, the growth inhibition in test [3] (setting [7]) is -7%; in test [3] (setting [8]) it was 15%; in test [3] (at 50.0 µM), -22.4%; in test [4] (setting [7]) it was -10%; in test [4] (setting [8]), -17%; in test [4] (at 50.0 µM) it was 38.6%. For the same compound, the growth inhibition in test [5] (setting [7]) was -9%; in test [5] (setting [8]), 0%; in test [5] (at 50.0 µM), -33.4%.
For the compound `O=C(NO)Nc1nc(Cl)c(Cl)nc1Cl`, the growth inhibition was 16% in test [1] (setting [7]); 97% (active) in test [1] (setting [8]); 90% (active) in test [1] (at 50.0 µM); 18% in test [2] (setting [7]); 99% (active) in test [2] (setting [8]); 92.7% (active) in test [2] (at 50.0 µM). In addition, the growth inhibition in test [3] (setting [7]) was 30%; in test [3] (setting [8]), 99% (active); in test [3] (at 50.0 µM), 90.2% (active); in test [4] (setting [7]), 2%; in test [4] (setting [8]), 99% (active); in test [4] (at 50.0 µM), 83.5% (active). Further, the growth inhibition in test [5] (setting [7]) was 6%; in test [5] (setting [8]) it was 98% (active); in test [5] (at 50.0 µM), 90.3% (active); in test [6] (setting [7]), 20%; in test [6] (setting [8]), 99% (active); in test [6] (at 50.0 µM) it was 90.3% (active).
`O=C(Nc1ccc2c(c1)Cc1cc([N+](=O)[O-])c(F)cc1-2)C(F)(F)F`: the growth inhibition in test [1] (setting [7]) was 13%; in test [1] (setting [8]), 4%; in test [1] (at 50.0 µM) it was 5.25%; in test [2] (setting [7]) it was 1%; in test [2] (setting [8]), 2%; in test [2] (at 50.0 µM) it was 49.2%. The growth inhibition in test [3] (setting [7]) was 3%; in test [3] (setting [8]), -20%; in test [3] (at 50.0 µM), 6.55%; in test [4] (setting [7]) it was 0%; in test [4] (setting [8]), 7%; in test [4] (at 50.0 µM) it was -2.1%. In addition, the growth inhibition in test [5] (setting [7]) was -3%; in test [5] (setting [8]), 0%; in test [5] (at 50.0 µM), -4.35%; in test [6] (setting [7]), 3%; in test [6] (setting [8]), 3%; in test [6] (at 50.0 µM) it was 28.5%.
For `O=C(Nc1ccccc1[N+](=O)[O-])/C(=N/Nc1cccc(Cl)c1)c1c(O)c2ccccc2oc1=O`, the growth inhibition in test [1] (setting [7]) is 29%; in test [1] (setting [8]), 29%; in test [1] (at 50.0 µM), 87.1% (active); in test [2] (setting [7]), 36%; in test [2] (setting [8]), 36%; in test [2] (at 50.0 µM) it was 79.5% (active). The growth inhibition is 35% in test [3] (setting [7]); 35% in test [3] (setting [8]); 89.5% (active) in test [3] (at 50.0 µM); 11% in test [4] (setting [7]); 11% in test [4] (setting [8]); 43.2% in test [4] (at 50.0 µM). For the same compound, the growth inhibition was 27% in test [5] (setting [7]), 27% in test [5] (setting [8]) and 78.8% (active) in test [5] (at 50.0 µM).
As for `NC1=NOC(=O)C1Cc1ccccc1` (stereo unspecified), the growth inhibition in test [1] (setting [7]) is -2%; in test [1] (setting [8]), -1%; in test [1] (at 50.0 µM) it was 2.3%; in test [2] (setting [7]) it was 0%; in test [2] (setting [8]) it was -4%; in test [2] (at 50.0 µM), 8%. Moreover, the growth inhibition in test [3] (setting [7]) was -1%; in test [3] (setting [8]), -2%; in test [3] (at 50.0 µM), 1.8%; in test [4] (setting [7]), -7%; in test [4] (setting [8]), -4%; in test [4] (at 50.0 µM) it was 76.8% (active). Further, the values for the growth inhibition in test [5] (setting [7]), in test [5] (setting [8]) and in test [5] (at 50.0 µM) were 2%, -3% and -6.95%, respectively.
Turning to `COC(CO)(OC)c1ccccc1`, the growth inhibition in test [1] (setting [7]) is -163%; in test [1] (setting [8]), -65%; in test [1] (at 50.0 µM), -0.65%; in test [2] (setting [7]), -50%; in test [2] (setting [8]), -50%; in test [2] (at 50.0 µM) it was -2.9%. Moreover, the growth inhibition is -66% in test [3] (setting [7]); -49% in test [3] (setting [8]); -9% in test [3] (at 50.0 µM); -63% in test [4] (setting [7]); -70% in test [4] (setting [8]); 25.6% in test [4] (at 50.0 µM). In addition, the growth inhibition in test [5] (setting [7]) was -70%; in test [5] (setting [8]) it was -71%; in test [5] (at 50.0 µM), -29.1%; in test [6] (setting [7]) it was -128%; in test [6] (setting [8]), -130%; in test [6] (at 50.0 µM) it was 3.5%.
With `COc1ccc(S)cc1`, the growth inhibition is 0% in test [1] (setting [7]); 72% (active) in test [1] (setting [8]); 78.9% (active) in test [1] (at 50.0 µM); 3% in test [2] (setting [7]); 51% in test [2] (setting [8]); 39.7% in test [2] (at 50.0 µM). For the same compound, the growth inhibition in test [3] (setting [7]) is 0%; in test [3] (setting [8]), 89% (active); in test [3] (at 50.0 µM) it was 94% (active); in test [4] (setting [7]) it was -3%; in test [4] (setting [8]) it was 80% (active); in test [4] (at 50.0 µM) it was 69.5%. Also, the growth inhibition is 0% in test [5] (setting [7]); 62% in test [5] (setting [8]); 76.5% (active) in test [5] (at 50.0 µM); 2% in test [6] (setting [7]); 86% (active) in test [6] (setting [8]); 83.8% (active) in test [6] (at 50.0 µM).
`O=[N+]([O-])c1c(Cl)c(Cl)c(O)c(Cl)c1Cl`: the growth inhibition in test [1] (setting [7]) was 55%; in test [1] (setting [8]) it was 80% (active); in test [1] (at 50.0 µM) it was 76.5% (active); in test [2] (setting [7]), 44%; in test [2] (setting [8]) it was 83% (active); in test [2] (at 50.0 µM), 78.7% (active). Moreover, the growth inhibition in test [3] (setting [7]) is 75% (active); in test [3] (setting [8]), 87% (active); in test [3] (at 50.0 µM), 90% (active); in test [4] (setting [7]), 31%; in test [4] (setting [8]), 64%; in test [4] (at 50.0 µM), 30.9%. The growth inhibition in test [5] (setting [7]) is 55%; in test [5] (setting [8]), 75% (active); in test [5] (at 50.0 µM) it was 78.2% (active); in test [6] (setting [7]), 32%; in test [6] (setting [8]) it was 89% (active); in test [6] (at 50.0 µM) it was 70.8% (active).
As for `CCCCCCSc1nc2ccc(N=Cc3ccccc3O)cc2s1`, the growth inhibition in test [1] (setting [7]) is 90% (active); in test [1] (setting [8]) it was 89% (active); in test [1] (at 50.0 µM), 81.8% (active); in test [2] (setting [7]), 83% (active); in test [2] (setting [8]), 91% (active); in test [2] (at 50.0 µM), 55.2%. Besides, the growth inhibition in test [3] (setting [7]) was 93% (active); in test [3] (setting [8]) it was 88% (active); in test [3] (at 50.0 µM) it was 70.3% (active); in test [4] (setting [7]) it was 58%; in test [4] (setting [8]) it was 65%; in test [4] (at 50.0 µM), 48%. Further, the growth inhibition was 55% in test [5] (setting [7]); 86% (active) in test [5] (setting [8]); 15.2% in test [5] (at 50.0 µM); 86% (active) in test [6] (setting [7]); 88% (active) in test [6] (setting [8]); 80.1% (active) in test [6] (at 50.0 µM).
